# HT1080-NT tox: kills 2HG-producing HT-1080-NT fibrosarcoma cells; HT-1080-NT fibrosarcoma viability, CellTiter-Glo ATP luminescence, 48 h; Potency, µM (doses to about 46.1 µM), usual class: cytotoxic; 1.6% of 360,000 active;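 further: NT is the 2HG producing partner of a matched IDH1 knockdown line; nearly all actives have a fitted effect of over 55% in size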
#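 Compounds were tested in concentration-response format on HT-1080-NT cells for 48 hours at 37 degrees C. Cell viability came from CellTiter-Glo luminescence; curves were classified by r2, response magnitude and activity.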
# TDP1 cell CPT: growth inhibition of DT40 Tdp1-/-;hTDP1 cells with camptothecin (screen for TDP1 inhibitors) | 12% of 420,000 active | Potency, µM (series often up to 46.2 µM), usual class: inhibitors | AID 686979 | chicken DT40 Tdp1-/-;hTDP1 cells + 20 nM CPT, ATP luminescence, 48 h; further: nearly all actives have a fitted effect of over 55% in size
#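 Cell growth measured by CellTiter-Glo luminescence after a minimum 48 h, 37 C compound exposure with 20 nM CPT in Tdp1-knockout DT40 cells stably expressing hTDP1, seeded 400/well; qHTS titration format.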
# ELG1 DNA repair: ELG1-dependent DNA repair inhibition; 2.3% of 330,000 active; Potency, µM (series often up to 46.1 µM), actives largely listed as inhibitors; HEK293T ELG1-luciferase reporter, luminescence, 16 h; DNA damage induced by 5-fluorouridine; AID 504467; further: nearly all actives have a fitted effect of over 55% in size
#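 HEK293T cells expressing luciferase-tagged ELG1 (2,000/well) received 5-Fluorouridine plus compound or DMSO for 16 hr at 37 °C. Luciferase was read by ONE-Glo luminescence after 30 min at room temperature.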
# TDP1 cell noCPT: qHTS for Inhibitors of human tyrosyl-DNA phosphodiesterase 1 (TDP1): qHTS in cells in absence of CPT | AID 686978, 2013 | DT40 Tdp1-/- hTDP1 cells, no CPT, ATP luminescence, 48 h | 15% of 420,000 active | Potency, µM (series often up to 46.2 µM), most hits filed as inhibitors; further: nearly all actives have a fitted effect of over 55% in size
#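 DT40 Tdp1-/-;hTDP1 cells, no CPT (DMSO vehicle only), 400 cells/well; compounds pin-transferred; ≥48 hr, 37 °C; CellTiter-Glo 30 min RT dark, luminescence read.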
# HT1080 IDH1KD tx: kills HT-1080 cells with IDH1 knockdown; HT-1080 IDH1 knockdown viability, ATP luminescence, 48 h; Potency, µM (titrated, usually from 46.1 µM), most hits filed as cytotoxic; 2% of 360,000 active
#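 After a 2 h attachment period, IDH1KD HT-1080 cells took pin-transferred compound for 48 h at 37 °C; ATP-based luminescence after 10 min room-temperature reagent incubation reported viability.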
# IL1B secr inh: blocks inflammasome-driven IL-1 beta release; THP-1 LPS/ATP IL-1B secretion, AlphaLISA, 16 h; hits give low values; activity change, % at 57.5 µM; 4.7% of 360,000 active; AID 743279; in the data active means activity change below about -50%; inconclusive means mostly about -30% to -49%
#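 THP-1 cells pretreated 1 hr with compounds (up to 57.5 uM final), then stimulated with LPS (250 ng/mL final) plus ATP (1.25 mM final); secreted IL-1B measured by AlphaLISA after 16 hr, decreased signal indicating inhibition.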
# Numbers stand for hits; . = inactive; ? = inconclusive; / = no result shown; ! = not confirmed by another sample. A selection: hits, their analogues and other compounds. The true share with any hit is near 19%. Unless noted, the call rests on the fitted dose curve; in most records, active means well fitted curve in the direction sought with a large enough effect; inconclusive means small, poorly fitted or top-dose-only effect, or another doubt; inactive means no such curve, though single readings can be large; an effect the other way counts as inactive or inconclusive.
SMILES,HT1080-NT tox,TDP1 cell CPT,ELG1 DNA repair,TDP1 cell noCPT,HT1080 IDH1KD tx,IL1B secr inh
CC(C)(COC(=O)C(c1ccccc1)c1ccccc1)CN1CCOCC1,.,?,/,21µM,.,.
O=C(NC12CC3CC(CC(C3)C1)C2)OC1CN2CCC1CC2 (configuration not stated),.,.,.,?,.,/
CC1=NN=C(c2ccc(N)cc2)c2cc3c(cc2C1)OCO3,.,30µM,.,27µM,.,.
C#C[C@]1(O)CC[C@H]2[C@@H]3CCC4=Cc5nc6nc7ccccc7n6cc5C[C@]4(C)[C@H]3CC[C@@]21C,.,?,7.94µM,11.6µM,.,.
O=C(NN=Cc1ccc(N(CCCl)CCCl)cc1)c1cccnc1,.,7.31µM,/,9.2µM,.,.
Cc1cccc(-n2c(CC3C(=O)Nc4ccc(C)cc43)nc3ccccc3c2=O)c1 (configuration not stated),/,?,/,20.6µM,/,/
Clc1ccc(COC(Cn2ccnc2)c2ccc(Cl)cc2Cl)cc1 (configuration not stated),?,23µM,.,21µM,15µM,.
CC(=O)c1cn(Cc2ccc(F)cc2)c2ccccc12,.,20.6µM,.,18.4µM,.,.
COc1cc(/C=C/c2nc3ccccc3c(=O)n2-c2ccc(O)cc2)ccc1O,16.4µM,?,16.4µM,?,18.4µM,-65.3
CCOC(=O)c1oc2ccc(S(=O)(=O)n3nc(-c4ccc(Cl)cc4)cc3N)cc2c1C,.,23.1µM,?,11.6µM,.,.
Cc1ccc(S(=O)(=O)CC(C)(O)C(=O)Nc2cccc(C(F)(F)F)c2)cc1 (configuration not stated),.,.,.,.,?,.
CC[C@@H]1CN2CCc3cc(OC)c(OC)cc3[C@@H]2C[C@@H]1C[C@H]1NCCc2cc(OC)c(OC)cc21,/,.,/,0.034µM,/,/
CC(OC(=O)COc1ccc(Nc2ccccc2)cc1)C(=O)N(C)c1ccccc1 (configuration not stated),.,?,.,?,.,.
O=C1CC=C2C3CC4N(CCC45c4cc(O)c(O)cc4N1C25)CC3=CCBr (configuration not stated),.,?,/,?,.,.
CCC(C)N1C(=O)/C(=C\c2cc3c4c(c2)CCCN4CCC3)C(=O)NC1=S (configuration not stated),.,?,?,?,.,.
CCOC(=O)C1(CCc2ccccc2)CCN(Cc2cccc3cnccc23)CC1,?,?,?,?,?,-111.0
CC1(C)CCCN1CCC(C(N)=O)(c1ccccc1)c1ccccc1,.,.,/,.,.,.
O=C(Cc1cc(=O)[nH][nH]1)N/N=C/c1cccc2ccccc12,.,?,.,.,.,.
CC(C)(C)OC(=O)c1ncn2c1[C@@H]1CCCN1C(=O)c1c(Br)cccc1-2,/,.,/,?,/,/
Cc1nc2ccccc2c(=O)n1-c1cccc([N+](=O)[O-])c1,.,.,.,.,.,.
CC(C)CCOP(=O)(c1ccc(N(C)C)cc1)C(O)c1ccc(Cl)cc1Cl (configuration not stated),23µM,16µM,?,21µM,16µM,-88
O=C(NC(=O)c1c(F)cccc1F)Nc1ccc(Cl)cc1,/,.,/,.,/,/
Cc1c(Cl)cccc1N1C(=O)NC(=O)/C(=C\c2cc(C)n(-c3cccc(C(=O)O)c3C)c2C)C1=O,.,.,.,.,.,.
C=CCn1c(O)c(C(CC)=NCCCO)c(=O)[nH]c1=O,.,.,?,8.2µM,.,.
COC(=O)C1=C(c2cccc(OC)c2OC)C[C@@H]2CC[C@H]1N2C(=O)N1CCC(C)CC1,.,?,/,13µM,.,.

# Screening results: PubChem, National Center for Advancing Translational Sciences (NCATS)
